Compounds without any hit were thinned out: in the full panel of roughly 83,000, 20% have a hit.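 Negative percent growth values reflect cell death: -40 means 40% of the cells present at the start died, and -100 means all died.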 Activity calls are given as the source filed them. How the source made its calls: active means growth percent below 10; inactive means the rest.
Tests used:
Assay in all cases: NCI-60 one-dose screen, 48 h (100 = growth as untreated, 0 = no growth, -100 = all killed)
Conditions in all cases: 10 µM
SN12C renal = test system: SN12C renal
UO-31 renal = test system: UO-31 renal
TK-10 renal = test system: TK-10 renal
ACHN renal = test system: ACHN renal
CAKI-1 renal = test system: CAKI-1 renal
A498 renal = test system: A498 renal
CCRF-CEM leukemia = test system: CCRF-CEM leukemia
MOLT-4 leukemia = test system: MOLT-4 leukemia
SR leukemia = test system: SR leukemia
RPMI-8226 leukemia = test system: RPMI-8226 leukemia
OVCAR-8 ovarian = test system: OVCAR-8 ovarian
OVCAR-5 ovarian = test system: OVCAR-5 ovarian
OVCAR-4 ovarian = test system: OVCAR-4 ovarian
SK-OV-3 ovarian = test system: SK-OV-3 ovarian
IGROV1 ovarian = test system: IGROV1 ovarian
OVCAR-3 ovarian = test system: OVCAR-3 ovarian
HS 578T breast = test system: HS 578T breast
NCI/ADR-RES ovarian = test system: NCI/ADR-RES ovarian
T-47D breast = test system: T-47D breast

Measured: growth

C#Cc1ccc(-n2c(/C=C/c3ccc(Cl)c(F)c3)nc3ncccc3c2=O)cc1
inactive: OVCAR-5 ovarian 24.1% | HS 578T breast 13.8%
active: SN12C renal -4.94% | UO-31 renal -82.5% | TK-10 renal -44.6% | ACHN renal 0.478% | CAKI-1 renal -14.2% | A498 renal -39% | CCRF-CEM leukemia 1.54% | MOLT-4 leukemia -18.6% | SR leukemia -25.2% | RPMI-8226 leukemia -14.9% | OVCAR-8 ovarian -17.4% | OVCAR-4 ovarian -88.5% | SK-OV-3 ovarian -7.71% | IGROV1 ovarian -54.5% | OVCAR-3 ovarian -79.8% | NCI/ADR-RES ovarian 1.19% | T-47D breast -39%

C[C@]12CC[C@@H]3c4ccc(O)cc4C[C@@H](O)[C@H]3[C@@H]1CC[C@@H]2O
inactive: SN12C renal 100% | UO-31 renal 86.5% | TK-10 renal 111% | ACHN renal 105% | CAKI-1 renal 87.6% | A498 renal 79.6% | CCRF-CEM leukemia 103% | MOLT-4 leukemia 109% | SR leukemia 91.4% | RPMI-8226 leukemia 103% | OVCAR-8 ovarian 106% | OVCAR-5 ovarian 111% | OVCAR-4 ovarian 105% | SK-OV-3 ovarian 116% | IGROV1 ovarian 99.7% | OVCAR-3 ovarian 114% | HS 578T breast 117% | NCI/ADR-RES ovarian 113% | T-47D breast 118%

COc1ccc(-c2cc(/C=C3\C(=O)Nc4ccc(Cl)cc43)[nH]n2)cc1OC
inactive: SN12C renal 87.1% | UO-31 renal 71.1% | TK-10 renal 90% | ACHN renal 79.4% | CAKI-1 renal 81.3% | A498 renal 76% | CCRF-CEM leukemia 72.2% | MOLT-4 leukemia 57.5% | SR leukemia 55.2% | RPMI-8226 leukemia 68.6% | OVCAR-8 ovarian 81.4% | OVCAR-5 ovarian 101% | OVCAR-4 ovarian 19% | SK-OV-3 ovarian 94.6% | IGROV1 ovarian 66.8% | OVCAR-3 ovarian 104% | HS 578T breast 87.8% | NCI/ADR-RES ovarian 91.5% | T-47D breast 72.2%

COc1cc(-c2nn3c(/C=C4/C(=O)Nc5ccccc54)c(-c4ccc(C)cc4)nc3s2)cc(OC)c1OC
active: TK-10 renal -18.7% | OVCAR-4 ovarian -17.3% | HS 578T breast -19.4%
inactive: SN12C renal 73.2% | UO-31 renal 73.1% | ACHN renal 81.1% | CAKI-1 renal 64.6% | A498 renal 98.9% | CCRF-CEM leukemia 67.4% | MOLT-4 leukemia 47.8% | SR leukemia 26.5% | RPMI-8226 leukemia 45.4% | OVCAR-8 ovarian 46.8% | OVCAR-5 ovarian 85.9% | SK-OV-3 ovarian 79.5% | IGROV1 ovarian 77.4% | OVCAR-3 ovarian 43.6% | NCI/ADR-RES ovarian 41.8% | T-47D breast 63.6%

CCC(=O)N1C/C(=C/c2ccc(Cl)cc2)C(=O)/C(=C/c2ccc(Cl)cc2)C1
inactive: HS 578T breast 22.2% | NCI/ADR-RES ovarian 14.9% | T-47D breast 26%
active: SN12C renal -26.1% | UO-31 renal -94% | TK-10 renal -30.6% | ACHN renal -50.7% | CAKI-1 renal -20.7% | A498 renal -26.7% | CCRF-CEM leukemia -11.1% | MOLT-4 leukemia -8.59% | SR leukemia -27.9% | RPMI-8226 leukemia -37% | OVCAR-8 ovarian 1.63% | OVCAR-5 ovarian 2.37% | OVCAR-4 ovarian 8.11% | SK-OV-3 ovarian -34.8% | IGROV1 ovarian -66.1% | OVCAR-3 ovarian -47.2%

C#Cc1ccc(-n2c(/C=C/c3ccc(O)cc3)nc3ncccc3c2=O)cc1
active: A498 renal -1.24% | OVCAR-3 ovarian 4.59%
inactive: SN12C renal 75.9% | UO-31 renal 34.3% | TK-10 renal 93.7% | ACHN renal 49.8% | CAKI-1 renal 55.9% | CCRF-CEM leukemia 85.7% | MOLT-4 leukemia 101% | SR leukemia 18.1% | RPMI-8226 leukemia 46.9% | OVCAR-8 ovarian 75.2% | OVCAR-5 ovarian 97.4% | OVCAR-4 ovarian 61% | SK-OV-3 ovarian 45.5% | IGROV1 ovarian 62.5% | HS 578T breast 64% | NCI/ADR-RES ovarian 55% | T-47D breast 67.4%

N#CCCN1C/C(=C/c2ccc(Br)cc2)C(=O)/C(=C/c2ccc(Br)cc2)C1
inactive: HS 578T breast 12.4% | NCI/ADR-RES ovarian 16.8%
active: SN12C renal -51.2% | UO-31 renal -91.3% | TK-10 renal -29.1% | ACHN renal -53.5% | CAKI-1 renal -7.84% | A498 renal -39.7% | CCRF-CEM leukemia -5.67% | MOLT-4 leukemia 2.26% | SR leukemia -17.3% | RPMI-8226 leukemia -14% | OVCAR-8 ovarian -17.3% | OVCAR-5 ovarian 2.15% | OVCAR-4 ovarian 0.905% | SK-OV-3 ovarian 9.84% | IGROV1 ovarian -69.1% | OVCAR-3 ovarian -65.2% | T-47D breast 6.33%

COc1ccc(Cn2c(C(N)=O)cc3c2-c2nc(N)ncc2CCC3)cc1
inactive: SN12C renal 106% | UO-31 renal 82.6% | TK-10 renal 108% | ACHN renal 97.1% | CAKI-1 renal 105% | A498 renal 76.2% | CCRF-CEM leukemia 95.8% | MOLT-4 leukemia 108% | SR leukemia 108% | RPMI-8226 leukemia 85.5% | OVCAR-8 ovarian 98.6% | OVCAR-5 ovarian 87.7% | OVCAR-4 ovarian 99.7% | SK-OV-3 ovarian 104% | IGROV1 ovarian 101% | OVCAR-3 ovarian 107% | HS 578T breast 91.3% | NCI/ADR-RES ovarian 110% | T-47D breast 104%

N=C(N)c1ccc(-c2ccc(-c3ccccc3)o2)nc1
inactive: SN12C renal 86.6% | UO-31 renal 65.7% | TK-10 renal 111% | ACHN renal 92.4% | CAKI-1 renal 83.8% | A498 renal 45.7% | CCRF-CEM leukemia 82.5% | MOLT-4 leukemia 60% | SR leukemia 55.6% | RPMI-8226 leukemia 38.6% | OVCAR-8 ovarian 92.6% | OVCAR-5 ovarian 85% | OVCAR-4 ovarian 75.3% | SK-OV-3 ovarian 100% | IGROV1 ovarian 95.7% | OVCAR-3 ovarian 106% | HS 578T breast 131% | NCI/ADR-RES ovarian 100% | T-47D breast 81.5%

COc1cc(C2CC(c3ccc(Nc4ccnc5cc(Cl)ccc45)cc3)=NN2c2ccc(Cl)cc2)cc(OC)c1OC (centres undefined)
inactive: SN12C renal 59.5% | UO-31 renal 18.4% | TK-10 renal 64.1% | ACHN renal 38% | CAKI-1 renal 18.6% | A498 renal 52.3% | CCRF-CEM leukemia 28% | MOLT-4 leukemia 31.5% | SR leukemia 12.2% | RPMI-8226 leukemia 44.7% | OVCAR-8 ovarian 53.8% | OVCAR-5 ovarian 80.6% | OVCAR-4 ovarian 69.7% | SK-OV-3 ovarian 79.2% | IGROV1 ovarian 57.5% | OVCAR-3 ovarian 38% | HS 578T breast 61.6% | NCI/ADR-RES ovarian 29.6% | T-47D breast 41.3%

Nc1c(C(=O)Nc2ccccc2Cl)sc2nc3c(cc12)C(=O)CCC3
inactive: SN12C renal 56.7% | UO-31 renal 68.9% | TK-10 renal 64.3% | ACHN renal 57.1% | CAKI-1 renal 20.7% | CCRF-CEM leukemia 19.4% | MOLT-4 leukemia 86.8% | SR leukemia 42.3% | RPMI-8226 leukemia 87.9% | OVCAR-8 ovarian 100% | OVCAR-5 ovarian 70.5% | OVCAR-4 ovarian 84.4% | SK-OV-3 ovarian 13.8% | IGROV1 ovarian 62.9% | OVCAR-3 ovarian 56.4% | HS 578T breast 40.8% | NCI/ADR-RES ovarian 57.2% | T-47D breast 75%
active: A498 renal -10.9%

COc1ccc(-c2nn(-c3cccc(NC(=O)Nc4cc(C(F)(F)F)cc(C(F)(F)F)c4)c3)cc2-c2ccncc2)cc1Cl
active: UO-31 renal -11.6% | CAKI-1 renal -12.3% | A498 renal -16.5% | CCRF-CEM leukemia -17.8% | MOLT-4 leukemia -15.3% | SR leukemia -19.6% | RPMI-8226 leukemia -25.1% | OVCAR-8 ovarian 1.12% | SK-OV-3 ovarian 8.88% | IGROV1 ovarian 4.91% | OVCAR-3 ovarian 5.75% | HS 578T breast 0.225% | NCI/ADR-RES ovarian 5.83% | T-47D breast 2.31%
inactive: SN12C renal 18.9% | TK-10 renal 11.8% | ACHN renal 11% | OVCAR-5 ovarian 18.7% | OVCAR-4 ovarian 16.4%

CCCC#CCN(CC)CC
inactive: SN12C renal 95.8% | UO-31 renal 83.5% | TK-10 renal 99.2% | ACHN renal 106% | CAKI-1 renal 88.2% | A498 renal 105% | CCRF-CEM leukemia 95% | MOLT-4 leukemia 109% | SR leukemia 101% | RPMI-8226 leukemia 105% | OVCAR-8 ovarian 100% | OVCAR-5 ovarian 112% | OVCAR-4 ovarian 104% | SK-OV-3 ovarian 107% | IGROV1 ovarian 110% | OVCAR-3 ovarian 117% | HS 578T breast 105% | NCI/ADR-RES ovarian 114% | T-47D breast 108%

COc1ccc2c(c1)O/C(=C\c1ncc([N+](=O)[O-])n1C)C2=O
active: SN12C renal -8.55% | UO-31 renal -39.2% | TK-10 renal -27.3% | ACHN renal 0.77% | CAKI-1 renal -26.7% | A498 renal -77.7% | CCRF-CEM leukemia 4.88% | MOLT-4 leukemia 2.86% | SR leukemia 7.55% | RPMI-8226 leukemia -1.22% | OVCAR-8 ovarian -20.8% | OVCAR-5 ovarian -14.7% | OVCAR-4 ovarian -11.6% | SK-OV-3 ovarian -15.9% | IGROV1 ovarian -25% | OVCAR-3 ovarian -24.8% | HS 578T breast -21.1% | NCI/ADR-RES ovarian 1.07%
inactive: T-47D breast 76.5%

CCOC(=O)C1(CC(C)C)CCOC1=O (centres undefined)
inactive: SN12C renal 94.7% | UO-31 renal 90.1% | TK-10 renal 106% | ACHN renal 98.2% | CAKI-1 renal 92.4% | A498 renal 107% | CCRF-CEM leukemia 92.2% | MOLT-4 leukemia 100% | SR leukemia 104% | RPMI-8226 leukemia 95.6% | OVCAR-8 ovarian 93.8% | OVCAR-5 ovarian 97% | OVCAR-4 ovarian 95.5% | SK-OV-3 ovarian 101% | IGROV1 ovarian 119% | OVCAR-3 ovarian 104% | HS 578T breast 110% | NCI/ADR-RES ovarian 98.8% | T-47D breast 99%

FC(F)(F)c1ccc(-c2cnc(Cl)nc2N2CCC3(CC2)OCCO3)cc1
inactive: SN12C renal 103% | UO-31 renal 69.5% | TK-10 renal 89.8% | ACHN renal 92.6% | CAKI-1 renal 86.5% | A498 renal 75.8% | CCRF-CEM leukemia 91.1% | MOLT-4 leukemia 74% | SR leukemia 81.5% | RPMI-8226 leukemia 76.3% | OVCAR-8 ovarian 95% | OVCAR-5 ovarian 92.9% | OVCAR-4 ovarian 89.9% | SK-OV-3 ovarian 88.9% | IGROV1 ovarian 83.6% | OVCAR-3 ovarian 96% | HS 578T breast 105% | NCI/ADR-RES ovarian 87.4% | T-47D breast 88.8%
